# An excerpt weighted towards active compounds, which were near 6.6% of everything screened.
# KB-3-1 tox: kills parental KB-3-1 adenocarcinoma cells. KB-3-1 viability, CellTiter-Glo ATP luminescence, 72 h. Potency, µM (series often up to 46.1 µM), usual class: cytotoxic. actives 1.4% (n = 400,000); also: nearly all actives have a fitted effect of over 60% in size
#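 Screening of KB-3-1 cells (DMEM, 10% FBS, phenol-red free) ran from lowest to highest compound concentration; after 72 h at 37 °C viability was read luminescently and curves fitted.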
# HepG2 viability: counter-screen for TGF-b inhibitors: cytotoxicity in HepG2 cells; actives 0.76% (n = 410,000); Potency, µM (highest dose often 46.1 µM), hits mostly cytotoxic; HepG2 CAGA-GFP viability, ATP luminescence, 18 h
#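 HepG2 CAGA-GFP cells (1000/well, DMEM with 1% FBS) received compound, then TGF-beta at 500 pg/mL final, and were incubated 18 hours at 37 degrees C. Viability was read by CellTiter-Glo luminescence. Media-only wells were set as complete cell-killing and DMSO as no toxicity.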
# KB-V1 MDR tox: kills drug-selected multidrug resistant KB-V1 cells; KB-V1 MDR cells viability, CellTiter-Glo, 72 h; Potency, µM (doses to about 46.1 µM), actives largely listed as cytotoxic; actives 3.4% (n = 400,000); also: nearly all actives have a fitted effect of over 60% in size
#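 Potencies derive from concentration-effect curves fitted to normalized luminescence (CellTiter-Glo) of KB-V1 cells treated for 72 h at 37 degrees C in phenol-red-free DMEM containing 10% FBS.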
# HT1080 IDH1KD tx: kills HT-1080 cells with IDH1 knockdown; HT-1080 IDH1 knockdown viability, ATP luminescence, 48 h; AID 686971; Potency, µM (top dose mostly 46.1 µM), hits mostly cytotoxic; actives 2% (n = 360,000)
#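 Luminescent ATP read-out (CellTiter-Glo, 10 min at room temperature) after 48 h compound exposure at 37 °C gave viability of IDH1-knockdown HT-1080 cells. Activity was normalised to DMSO and cell-free wells, then fitted as concentration-response curves.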
# TGFb inhibitor: blocks TGF-b signaling. HepG2 CAGA-GFP TGF-b/SMAD3 reporter, GFP fluorescence, 18 h; TGF-beta stimulated, 500 pg/mL final. Potency, µM (titrated, usually from 46.1 µM), most hits filed as inhibitors. actives 1.2% (n = 410,000); also: nearly all actives have a fitted effect of over 65% in size
#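 Per well, imaged GFP fluorescence of HEPG2 CAGA-GFP cells gives the signal; cells get compound, then TGF-beta (500 pg/mL final), 18 h at 37 degrees C; %Activity versus -TGF-beta and +DMSO controls.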
# HT1080-NT tox: kills 2HG-producing HT-1080-NT fibrosarcoma cells | HT-1080-NT fibrosarcoma viability, CellTiter-Glo ATP luminescence, 48 h | Potency, µM (highest dose often 46.1 µM), usual class: cytotoxic | actives 1.6% (n = 360,000) | AID 686970;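 also: NT is the 2HG producing partner of a matched IDH1 knockdown line; nearly all actives have a fitted effect of over 55% in size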
#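 Viability by CellTiter-Glo luminescence after 48 h compound exposure at 37C of HT-1080-NT cells (750/well, RPMI, 5% FBS). % activity scaled between DMSO wells and medium-only wells, then curve-fitted and categorized by curve class.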
# Hits are given with their value; n = inactive; u = inconclusive; x = no result shown; ! = a repeat was not active. Calls follow the shape of the dose curve; as a rule, active = well fitted curve in the direction sought with a large enough effect; inconclusive = small, poorly fitted or top-dose-only effect, or another doubt; inactive = no such curve, though single readings can be large; an effect the other way counts as inactive or inconclusive.
SMILES,KB-3-1 tox,HepG2 viability,KB-V1 MDR tox,HT1080 IDH1KD tx,TGFb inhibitor,HT1080-NT tox
CC1=C(C(=O)N2CCCCCC2)CC(CC(=O)NC2CCCC2)C(=O)N1CCC1=CCCCC1 (configuration not stated),n,x,u,n,x,n
O=C(c1ccc(F)cc1)N1CCC(c2nc(-c3ccc(S(=O)(=O)N4CCCC4)cc3)no2)CC1,x,n,x,x,n,x
Cc1cccn2c(=O)c(C=O)c(Cl)nc12,n,n,u,u,15.8µM,u
Cc1ccc(S(=O)(=O)c2nc(-c3ccco3)oc2SCc2ccccc2Cl)cc1,u,n,u,x,n,x
Cc1ccc(-c2cn(-c3ccc(SC(F)F)cc3)c3[n+]2CCC3)cc1,2.1µM,n,n,u,n,n
COC(=O)[C@]12CCCCC=C1N(Cc1ccccc1)C(=O)[C@H](CC(=O)NCc1cccc3ccccc13)C2,n,x,n,u,x,u
COCCCC1CCN(C(=O)c2cc(COc3ccc(C)nc3)on2)CC1,x,n,x,n,n,u
CCCCn1c(SCC(=O)N2c3ccccc3CCc3ccccc32)nc2c1c(=O)n(C)c(=O)n2C,n,n,u,n,n,n
COC(=O)c1ccccc1NC(=O)c1cc[n+](C)cc1,u,5.62µM,n,n,n,n
COc1ccc(OC)c(CNC(=O)CCc2c(C)nc3c(c2C)c(=O)n(C)c(=O)n3C)c1,n,n,n,x,n,x
CCOC(=O)C(C(=O)Nc1ccc(C)cc1)C1CCCCC1 (configuration not stated),23µM,n,9.2µM,u,n,u
CCCCn1c(SCC(=O)Nc2cc(NC(=O)c3ccco3)ccc2C)nc2ccccc2c1=O,n,n,u,11µM,n,u
Nc1c(-c2ccccc2)cnn1-c1cccc([N+](=O)[O-])c1,n,n,23µM,n,n,n
Cc1ccc(SCCC(=O)Nc2ccccc2C(=O)N2CCOCC2)cc1,n,n,23.1µM,n,n,n
OC[C@@H]1CN(Cc2ccc(-c3ccccc3)cc2)C[C@H](n2cnc3c(NCc4ccncc4)ncnc32)O1,u,n,u,23µM,u,u
NC(CCc1ccccc1)c1csc(NC(=O)NCC2CCCCC2)n1 (configuration not stated),u,n,u,u,u,16µM
NC(=O)c1ccccc1OCc1nnc(-c2ccccc2Br)o1,n,n,18.4µM,n,n,n
Nc1nc(CCl)nc(Nc2ccc3ccccc3c2)n1,u,n,23µM,8.2µM,u,2.1µM
O=C(NCc1cccc2ccccc12)c1cccs1,n,n,n,n,n,n
Cc1ccc(OCCSc2nc3ccc(NC(=O)c4ccc5c(c4)OCO5)cc3s2)cc1,n,n,n,x,n,x
CN(Cc1ccccc1)C(=O)c1ccc(CSc2nc3cccnc3n2Cc2ccccc2)cc1,n,n,n,x,20µM,x
COc1ccccc1OCCn1cc(/C=C(\C#N)C(=O)NCc2ccco2)c2ccccc21,n,n,3.66µM,n,u,n
CCCCN(CCC(=O)O)c1ccc(/C=C/c2ccnc3ccccc23)cc1,u,5.6µM,u,x,u,x
COC(=O)Nc1ccc(S(=O)(=O)N2CCCCCC2)cc1,n,n,18µM,u,n,n
CN(C)S(=O)(=O)c1cccc(NC(=O)COc2ccc(C(=O)c3ccccc3)cc2)c1,n,22µM,u,u,n,u
SMILES,KB-3-1 tox,HepG2 viability,KB-V1 MDR tox,HT1080 IDH1KD tx,TGFb inhibitor,HT1080-NT tox
CC(C)(C)NC(=O)N1CCN(S(=O)(=O)c2ccc3c(c2)CCC3)CC1,n,n,n,n,n,n
COc1ccc(CCNC(=O)c2ccc3nc(N4CCCCC4)sc3c2)cc1OC,n,n,18µM,n,n,n
O=C(/C=C/c1ccc([N+](=O)[O-])s1)N1CCN(c2ccccc2)CC1,n,n,n,n,u,n
CC1(C)OC(=O)C2(Cc3ccccc3N3CCCC32)C(=O)O1 (configuration not stated),x,n,x,x,n,x
O=C(N/N=C/c1sc(N2CCOCC2)nc1-c1ccccc1)c1cccc(S(=O)(=O)N2CCOCC2)c1,4.11µM,n,n,u,n,3.66µM
COc1ccc(-c2n[nH]c(C)c2-c2ccc(Cl)cc2)c(O)c1OC,u,18µM,u,u,n,n
CCC(=O)N1CCCc2cc(S(=O)(=O)N3CCC(C(=O)NC4CCC(C)CC4)CC3)ccc21 (configuration not stated),n,n,n,x,u,x
CCOc1ccc(-n2c(C)nc3cc(C(=O)NCc4ccc5c(c4)OCO5)ccc32)cc1,u,n,13µM,n,u,n
CCNC(=O)CC1C(=O)N(c2ccc(F)cc2)C(=S)N1CCc1ccncc1 (configuration not stated),n,n,n,n,n,n
COc1ccc(-c2noc(CNC(=O)COc3cccc(C)c3C)n2)cc1,x,n,x,x,u,x
CCc1ccc(-c2nc(CN3CCCC(C(=O)NCCc4ccc(OC)c(OC)c4)C3)c(C)o2)cc1 (configuration not stated),23µM,n,2.3µM,u,n,n
O=C(CN1CCN(c2ncc(C(F)(F)F)cc2Cl)CC1)N1CCN(c2ncc(C(F)(F)F)cc2Cl)CC1,u,n,n,n,n,n
Cc1ccc2oc(=O)c3cc(C(=O)Nc4ccc(C)c(F)c4)sc3c2c1,n,n,u,x,n,x
COc1cc(NC(=O)CCc2c(C)nc3c(-c4ccc(F)cc4)c(C)nn3c2C)cc(OC)c1OC,n,n,n,x,n,x
O=c1[nH]c(NCc2ccco2)nnc1Cc1ccccc1Cl,5.8µM,n,u,u,n,u
COC(=O)c1ccc(C(=O)OC)c(NC(=S)N2CCCC(C)C2)c1 (configuration not stated),n,n,18.4µM,n,n,n
Cc1ccc2nc(-c3cccs3)c(Nc3c(C)cccc3C)n2c1,n,n,n,x,u,x
COCCC1CCCCN1C(=O)c1cc(COc2ccc(C)nc2)on1 (configuration not stated),n,n,n,n,n,21µM
Cc1oc(-c2cccc(Cl)c2)nc1CN1CCC(C(=O)NCCc2ccc(Cl)cc2)CC1,n,n,n,x,n,x
O=C1NC(Cc2ccc(O)cc2)c2nc3ccc(Br)cc3c(=O)n2-c2cc3ccccc3cc21 (configuration not stated),u,n,u,13µM,13µM,16µM
Cc1ccc(C(=O)c2sc(Nc3ccccc3F)c(S(=O)(=O)c3ccccc3)c2N)c(C)c1,n,n,n,x,n,x
CC1=CC(C)(C)Nc2ccc(OC(=O)CN3C(=O)c4ccccc4C3=O)cc21,u,17.8µM,n,u,n,u
CC(C)CCn1c(O)c(N=NC(=O)c2ccco2)c2ccccc21,n,n,13µM,n,n,n
Cn1cccc1Cc1nnc(SCC(=O)NCc2ccccc2)n1-c1ccc(F)cc1,n,n,u,n,n,n

# Screening data deposited in PubChem by National Center for Advancing Translational Sciences (NCATS).
